About 83,000 compounds went through this panel and 20% of them were active in at least one assay; those are over-represented in the sample as a whole.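 Cells were grown in 96-well plates and exposed to the test compound at a single concentration for 48 hours; results are reported as percent growth, with values below 10 considered active.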 Unmarked numbers belong to inactive results. Active and inactive are the calls of the source.
How the values were obtained:
Assay in all cases: NCI-60 one-dose screen, 48 h (100 = growth as untreated, 0 = no growth, -100 = all killed)
Conditions in all cases: 10 µM unless noted
[1] = tested on: SK-MEL-2 melanoma
[2] = tested on: EKVX NSCLC
[3] = tested on: SN12C renal
[4] = tested on: UO-31 renal
[5] = tested on: TK-10 renal
[6] = tested on: ACHN renal
[7] = tested on: CAKI-1 renal
[8] = tested on: A498 renal
[9] = tested on: CCRF-CEM leukemia
[10] = tested on: MOLT-4 leukemia
[11] = tested on: SR leukemia
[12] = tested on: RPMI-8226 leukemia
[13] = tested on: OVCAR-8 ovarian
[14] = tested on: OVCAR-5 ovarian
[15] = tested on: OVCAR-4 ovarian
[16] = tested on: SK-OV-3 ovarian
[17] = tested on: IGROV1 ovarian
[18] = tested on: HS 578T breast
[19] = tested on: NCI/ADR-RES ovarian
[20] = tested on: OVCAR-3 ovarian

SMILES | growth [1] | growth [2] [%] | growth [3] [%] | growth [4] | growth [5] | growth [6] | growth [7] [%] | growth [8] | growth [9] | growth [10] | growth [11] | growth [12] | growth [13] | growth [14] | growth [15] [%] | growth [16] | growth [17] [%] | growth [18] | growth [19] [%] | growth [20] [%]
CCN1C(=O)N(CC)C2C1NN=c1s/c(=C\c3cnc(C)n3C)c(=O)n12 (stereo not drawn) | 39.2% | 49.7 | 33.4 | 40.9% | 51.5% | 34.3% | 26 | -9.65% (active) | 9.03% (active) | 35% | 25.3% | 20.1% | 14.8% | 35.2% | 52 | 27.9% | 35.1 | -1.81% (active) | 75.4 | 
Fc1ccc(Cn2cc(CSc3nc4ccccc4o3)nn2)cc1 | 99.1% | 108 | 96.5 | 83.6% | 95.7% | 102% | 91.3 | 98% | 100% | 92.7% | 103% | 105% | 102% | 100% | 98.9 | 91.3% | 98.8 | 105% | 109 | 
CCOc1ccc(-n2nc(C(=O)NCc3ccccc3OC)nc2-c2cc(OC)c(OC)c(OC)c2)cc1 | 41.5% | 41.3 | 39.7 | -2.66% (active) | 46.5% | 19.6% | 25.9 | 30% | 39.7% | 0.381% (active) | 35.9% | 26.9% | 43.7% | 74.2% | 23.4 | 67.1% | 43.7 | 55.1% |  | 
Cc1ccc2c(-c3nnc(N)s3)cc(=O)oc2c1C | 110% | 97.3 | 99.8 | 80.2% | 102% | 103% | 94.1 | 85.1% | 39.2% | 102% | 110% | 91.2% | 96.1% | 114% | 100 | 109% | 98.5 | 95.6% | 102 | 
CCNc1nc(O)c(/C=C2\C=Nc3ncccc32)s1 | -48.7% (active) | 14.1 | 12.6 | 7.47% (active) | -3.75% (active) | 0.663% (active) | 20.6 | -54.2% (active) | 3.01% (active) | -6% (active) | 0.377% (active) | 29.1% | 6.27% (active) | 8.67% (active) | 19.5 | -10.3% (active) | 21.7 | -15.1% (active) | 29.7 | 
O=C(O)COc1ccc(Cl)c(Cl)c1 | 118% | 104 | 114 | 108% | 116% | 107% | 107 | 110% | 100% | 101% | 93.7% | 101% | 105% | 106% | 113 | 105% | 107 |  | 106 | 123
O=C1NC(=O)/C(=C/c2c(-c3ccccc3)nc3sc(COc4ccccc4)nn23)S1 | 92.1% | 91.9 | 102 | 84.7% | 108% | 98.3% | 98 | 78.7% | 98.3% | 96.1% | 90.2% | 84.4% | 105% | 115% | 93.4 | 105% | 112 | 105% | 100 | 
COc1ccc2c(c1)c(-c1nc(-c3c[nH]c4ncccc34)cs1)cn2CCO | 48.7% | 34.9 | 63.5 | 16.1% | 58.3% | 26.7% | 35.5 | -0.474% (active) | 41.3% | 55% | 37.8% | 39.9% | 56.2% | 68.2% | 42.1 | 30% | 43.4 | 33.5% | 76 | 
C=C1C(=O)O[C@H]2[C@H]1CC/C(COC(=O)/C=C\C(=O)NCc1ccc(Cn3c(=O)sn(CCCCC)c3=O)cc1)=C\CC[C@@]1(C)O[C@@H]21 | 87.6% | 98 | 71 | 60.7% | 57.4% | 46.9% | 66.6 | 100% | 4.56% (active) | 18% | 59.7% | 8.85% (active) | 84.5% | 89% | 84.6 | 111% | 58 | 98.2% | 98.8 | 
COc1ccc(C(=S)N2CCN(c3ccc(Cl)cc3)CC2)cc1 | 97.7% | 130 | 85.4 | 81.9% | 101% | 94.8% | 105 | 107% | 90.3% | 76.8% | 90.5% | 94% | 98.2% | 93.8% | 102 | 98.5% | 109 |  | 97.6 | 114
COc1ccc(/C=C2\COc3ccc(O)cc3C2=O)cc1 | 109% | 105 | 92.5 | 72.7% | 104% | 98.9% | 89.4 | 110% | 3.13% (active) | 74.5% | 15.8% | -0.495% (active) | 95.3% | 102% | 104 | 128% | 99.6 | 104% | 98.5 | 
CC1=C(C(=O)Nc2nc(-c3ccc(Cl)cc3)cs2)[C@H](c2ccc(O)cc2)NC(=O)N1 | 106% | 94.1 | 107 | 78.3% | 103% | 105% | 91 | 99.4% | 116% | 94.2% | 113% | 109% | 105% | 106% | 98.6 | 111% | 97.8 |  | 101 | 95.8
Cc1cc2c(cc1C)N(C(=O)CCl)CC(=O)N2 | 63.2% | 119 | 39.2 | 78.3% | 44.5% | -8.11% (active) | 103 | 82.9% | -19.9% (active) | 17.1% | -8.95% (active) | 37.5% | 61.6% | 96.8% | 60.6 | 68.9% | 43.1 | 72.9% | 62.4 | 
COc1cc(/C=N/Nc2ccc(Br)cc2)cc(OC)c1OC | 73% | 63.9 | 69.7 | 35% | 97.2% | 31.6% | 10.2 | 60% | 31.1% | 44.1% | 68.8% | 58.4% | 54.8% | 68.4% | 51 | 85.2% | 57.3 | 80% | 57.2 | 
COC(=O)CC[C@@H]1O[C@@H](c2ccc(F)cc2)[C@@H](O)[C@H]1O | 109% | 104 | 109 | 94% | 101% | 101% | 96.8 | 112% | 107% | 105% | 96.6% | 101% | 112% | 90.2% | 115 | 101% | 113 |  | 104 | 104
COc1ccc2c(c1)c(/C(O)=C1\COC(=O)C1=O)cn2Cc1ccc(F)cc1 | 85.5% | 106 | 92.9 | 72.9% | 119% | 103% | 125 | 91.5% | 76.7% | 112% | 136% | 72.1% | 111% | 98% | 97.1 | 110% | 44 |  | 107 | 107

From PubChem BioAssay (NCI)
